Columns and labels:
Test in all cases: DAPPL (digital affinity profiling via proximity ligation, sequencing); 10 mM Tris-HCl pH 7.5, 50 mM NaCl, 1 mM DTT, 4% glycerol, room temperature, 30 min; GST-TFs on glutathione beads, 16-mer random dsDNA library, 0.1% formaldehyde crosslink after washing; high values mean tight binding
[1] = target: T1, FEV (Homo sapiens, UniProt Q99581 1-238); settings: protein: recombinant; tags: N-terminal GST; dsDNA, one strand shown
T1 sequence: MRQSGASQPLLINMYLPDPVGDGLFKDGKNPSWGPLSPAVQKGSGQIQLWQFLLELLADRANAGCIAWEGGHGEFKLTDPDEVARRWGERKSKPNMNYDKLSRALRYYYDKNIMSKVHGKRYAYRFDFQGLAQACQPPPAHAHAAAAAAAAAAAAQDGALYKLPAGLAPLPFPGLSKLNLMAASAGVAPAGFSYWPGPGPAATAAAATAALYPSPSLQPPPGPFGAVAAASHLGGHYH
Outline: (§1)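 A tag-only sample was pooled with DNA-barcoded human transcription factors that had been expressed in yeast as GST fusions and captured on glutathione beads. The pools were incubated for 30 min at room temperature with 200 nmole of a random double-stranded 16-mer DNA library in Tris/NaCl/DTT/glycerol buffer, then washed, crosslinked with 0.1% formaldehyde, proximity-ligated (BsaI/T4 ligase, 1 h, 37 °C), PCR-amplified and sequenced on an Illumina NextSeq500. Binding signal is each hexamer's read frequency for a factor divided by its frequency for the tag-only sample.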

[2] = target: ETV5 (Homo sapiens, UniProt P41161 1-510); settings: protein: recombinant; tags: N-terminal GST; dsDNA, one strand shown
Outline: as §1

[3] = target: HSF1 (Homo sapiens, UniProt Q00613 1-529); settings: protein: recombinant; tags: N-terminal GST; chain copies: 3; dsDNA, one strand shown
Outline: as §1

[4] = target: T2, SPIC (Homo sapiens, UniProt Q8N5J4 1-248); settings: protein: recombinant; tags: N-terminal GST; dsDNA, one strand shown
T2 sequence: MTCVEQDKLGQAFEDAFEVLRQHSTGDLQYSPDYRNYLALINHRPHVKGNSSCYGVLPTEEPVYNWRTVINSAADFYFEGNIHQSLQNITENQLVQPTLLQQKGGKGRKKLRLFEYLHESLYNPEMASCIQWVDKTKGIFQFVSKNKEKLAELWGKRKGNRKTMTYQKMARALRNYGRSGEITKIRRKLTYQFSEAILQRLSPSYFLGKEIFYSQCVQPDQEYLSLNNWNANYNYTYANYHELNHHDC
Outline: as §1

[5] = target: ELF4 (Homo sapiens, UniProt Q99607 1-663); settings: protein: recombinant; tags: N-terminal GST; dsDNA, one strand shown
Outline: as §1

[6] = target: T3, ELK4 (Homo sapiens, UniProt P28324-2 1-405); settings: protein: recombinant; tags: N-terminal GST; dsDNA, one strand shown
T3 sequence: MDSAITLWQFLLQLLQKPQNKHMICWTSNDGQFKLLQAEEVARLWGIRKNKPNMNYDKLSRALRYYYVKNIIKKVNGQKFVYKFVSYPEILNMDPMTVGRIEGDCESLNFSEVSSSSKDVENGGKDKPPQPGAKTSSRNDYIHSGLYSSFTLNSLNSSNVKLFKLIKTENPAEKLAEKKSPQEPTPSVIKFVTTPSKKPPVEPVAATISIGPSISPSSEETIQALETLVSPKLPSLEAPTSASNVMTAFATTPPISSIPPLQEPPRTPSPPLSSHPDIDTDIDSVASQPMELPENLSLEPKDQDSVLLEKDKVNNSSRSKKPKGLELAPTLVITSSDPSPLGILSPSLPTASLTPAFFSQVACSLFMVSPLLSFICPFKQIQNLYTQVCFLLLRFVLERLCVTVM
Outline: as §1

[7] = target: T4, ETV2 (Homo sapiens, UniProt O00321 1-342); settings: protein: recombinant; tags: N-terminal GST; dsDNA, one strand shown
T4 sequence: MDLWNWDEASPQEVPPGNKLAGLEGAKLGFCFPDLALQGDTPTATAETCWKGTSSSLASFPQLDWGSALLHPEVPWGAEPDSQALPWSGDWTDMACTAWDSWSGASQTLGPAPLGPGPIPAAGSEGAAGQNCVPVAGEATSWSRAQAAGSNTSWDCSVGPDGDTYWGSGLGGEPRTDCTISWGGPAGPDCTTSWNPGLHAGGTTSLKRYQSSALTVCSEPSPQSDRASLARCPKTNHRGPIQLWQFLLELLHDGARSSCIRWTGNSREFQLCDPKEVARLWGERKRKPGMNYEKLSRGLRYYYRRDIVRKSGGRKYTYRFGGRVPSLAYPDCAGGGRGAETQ
Outline: as §1

[8] = target: T5, ELF3 (Homo sapiens, UniProt P78545 1-371); settings: protein: recombinant; tags: N-terminal GST; dsDNA, one strand shown
T5 sequence: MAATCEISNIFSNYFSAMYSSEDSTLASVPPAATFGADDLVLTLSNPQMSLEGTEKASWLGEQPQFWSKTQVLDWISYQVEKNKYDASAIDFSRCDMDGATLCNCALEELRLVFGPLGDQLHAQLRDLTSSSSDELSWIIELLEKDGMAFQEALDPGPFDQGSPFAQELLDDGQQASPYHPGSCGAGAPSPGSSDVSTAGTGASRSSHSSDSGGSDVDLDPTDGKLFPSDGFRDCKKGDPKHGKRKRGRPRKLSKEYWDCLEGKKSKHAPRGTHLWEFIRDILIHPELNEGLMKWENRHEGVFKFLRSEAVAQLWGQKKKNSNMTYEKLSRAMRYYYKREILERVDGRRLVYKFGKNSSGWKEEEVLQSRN
Outline: as §1

[9] = target: CRX (Homo sapiens, UniProt O43186 1-299); settings: protein: recombinant; tags: N-terminal GST; dsDNA, one strand shown
Outline: as §1

Sequence of ELF4 (Q99607 whole entry): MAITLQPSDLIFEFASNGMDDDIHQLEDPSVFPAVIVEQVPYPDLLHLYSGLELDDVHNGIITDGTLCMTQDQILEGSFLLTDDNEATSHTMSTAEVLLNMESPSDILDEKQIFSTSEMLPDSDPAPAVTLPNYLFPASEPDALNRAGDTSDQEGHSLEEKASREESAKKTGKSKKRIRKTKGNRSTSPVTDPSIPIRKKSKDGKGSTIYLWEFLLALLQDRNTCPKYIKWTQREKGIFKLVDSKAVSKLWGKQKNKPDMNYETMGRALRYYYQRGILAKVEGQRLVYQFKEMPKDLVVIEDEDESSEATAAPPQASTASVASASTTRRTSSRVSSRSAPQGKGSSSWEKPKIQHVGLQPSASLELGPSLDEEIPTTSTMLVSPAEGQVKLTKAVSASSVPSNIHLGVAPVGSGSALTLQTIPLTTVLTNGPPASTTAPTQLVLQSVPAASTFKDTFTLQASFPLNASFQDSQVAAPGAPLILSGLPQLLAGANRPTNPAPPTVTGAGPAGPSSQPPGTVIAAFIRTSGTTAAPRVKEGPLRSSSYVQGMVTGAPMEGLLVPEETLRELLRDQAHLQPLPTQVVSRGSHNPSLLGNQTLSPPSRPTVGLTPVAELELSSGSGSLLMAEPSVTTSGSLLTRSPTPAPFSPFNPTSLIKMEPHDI
Sequence of HSF1 (Q00613 whole entry): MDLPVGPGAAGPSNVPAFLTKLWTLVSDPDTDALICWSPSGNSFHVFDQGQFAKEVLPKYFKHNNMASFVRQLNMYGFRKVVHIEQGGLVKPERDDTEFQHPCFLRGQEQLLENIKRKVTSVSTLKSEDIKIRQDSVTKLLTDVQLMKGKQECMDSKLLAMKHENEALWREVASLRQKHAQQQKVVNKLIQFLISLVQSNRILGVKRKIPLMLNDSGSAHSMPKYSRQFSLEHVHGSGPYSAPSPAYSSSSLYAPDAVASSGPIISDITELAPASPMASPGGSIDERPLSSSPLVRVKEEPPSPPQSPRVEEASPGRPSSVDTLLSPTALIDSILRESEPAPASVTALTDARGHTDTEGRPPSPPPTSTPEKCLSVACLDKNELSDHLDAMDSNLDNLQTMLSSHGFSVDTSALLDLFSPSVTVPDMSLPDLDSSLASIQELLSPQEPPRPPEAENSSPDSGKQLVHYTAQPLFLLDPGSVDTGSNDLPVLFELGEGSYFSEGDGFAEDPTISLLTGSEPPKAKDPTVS
Sequence of ETV5 (P41161 whole entry): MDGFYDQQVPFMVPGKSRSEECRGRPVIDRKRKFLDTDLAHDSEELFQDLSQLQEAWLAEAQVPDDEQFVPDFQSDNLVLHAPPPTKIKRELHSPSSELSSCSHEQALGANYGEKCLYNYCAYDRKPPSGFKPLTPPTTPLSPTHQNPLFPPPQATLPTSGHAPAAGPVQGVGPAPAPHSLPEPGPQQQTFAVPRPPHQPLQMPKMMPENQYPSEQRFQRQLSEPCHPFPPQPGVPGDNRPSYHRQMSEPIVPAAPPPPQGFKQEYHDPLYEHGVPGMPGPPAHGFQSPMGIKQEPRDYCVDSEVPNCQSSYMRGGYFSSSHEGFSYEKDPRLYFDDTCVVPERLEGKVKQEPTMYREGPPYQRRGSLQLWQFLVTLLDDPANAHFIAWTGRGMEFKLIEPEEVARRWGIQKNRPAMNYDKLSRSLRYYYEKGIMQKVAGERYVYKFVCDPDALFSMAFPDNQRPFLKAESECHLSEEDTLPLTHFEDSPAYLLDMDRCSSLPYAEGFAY
Sequence of CRX (O43186 whole entry): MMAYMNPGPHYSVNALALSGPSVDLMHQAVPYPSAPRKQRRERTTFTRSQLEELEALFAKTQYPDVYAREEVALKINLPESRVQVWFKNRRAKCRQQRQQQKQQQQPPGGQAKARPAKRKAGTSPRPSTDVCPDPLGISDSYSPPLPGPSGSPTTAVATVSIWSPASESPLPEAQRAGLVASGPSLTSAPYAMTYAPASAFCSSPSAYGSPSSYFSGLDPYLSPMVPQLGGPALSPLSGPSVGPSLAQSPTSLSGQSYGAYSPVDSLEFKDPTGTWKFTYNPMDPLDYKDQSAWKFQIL

CGACTT
binding signal [1]: 2 fold enrichment (6-mer frequency, TF over GST control)
binding signal [2]: 1.65 fold enrichment (6-mer frequency, TF over GST control)
binding signal [3]: 1.57 fold enrichment (6-mer frequency, TF over GST control)
binding signal [4]: 1.65 fold enrichment (6-mer frequency, TF over GST control)
binding signal [5]: 1.69 fold enrichment (6-mer frequency, TF over GST control)
binding signal [6]: 1.97 fold enrichment (6-mer frequency, TF over GST control)
binding signal [7]: 1.72 fold enrichment (6-mer frequency, TF over GST control)
binding signal [8]: 1.7 fold enrichment (6-mer frequency, TF over GST control)
binding signal [9]: 1.74 fold enrichment (6-mer frequency, TF over GST control)
